Results on 40 molecules are retold here after PubChem BioAssay.

Inconclusive results are not listed. Calls of active or inactive are those of the source.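 Rule for the calls, unless noted: active = viability increase at or above a cutoff of the median across tested compounds plus 3 SD (cut at about 8.5% in these data, passing the limit was not always enough); inconclusive = some gains above the cutoff, reason not given; inactive = the rest.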

A short description of the first assay: viability gain of MRP-1-high H69AR cells under doxorubicin, pilot screen, MRP-1 activator project, CellTiter-Glo, duplicate (AID 807).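 Note: compound pretreatment 18-22 h then 72 h combined with doxorubicin; 0% = doxorubicin alone and 100% = vehicle without doxorubicin.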 The conditions noted are these: H69AR viability with doxorubicin, CellTiter-Glo luminescence; at 10 µM; stronger effect = higher value. In general terms: In ATP-based viability assays light output follows the ATP content of the culture.
Turning to `CCOC(=O)N1CCN(C(=O)C2CCCN(Cc3nc(-c4ccc(Cl)cc4)oc3C)C2)CC1` (stereo not given), the viability increase was -4.13% (inactive).

Consider `CCCCN(C)C(=O)C(Cc1ccccc1)NS(=O)(=O)c1ccc2c(c1)CCC(=O)N2` (stereo not given), for which the viability increase was -2.47% (inactive).

As to `COC(=O)c1ccc(OCC(O)CN2CCC(C)CC2)cc1` (stereo not given), the viability increase is -2.26% (inactive).

With `CCC(=O)Nc1ccc(C(=O)n2nc(C)cc2C)cc1`, the viability increase is -2.24% (inactive).

Regarding `CC1CCc2nc3ccc(S(=O)(=O)N4CCC(C(=O)NC5CCCC5)CC4)cc3c(C(=O)O)c2C1` (stereo not given), the viability increase is -2.1% (inactive).

With `COc1ccc(S(=O)(=O)N2CCC(C(=O)N3CCOCC3)CC2)cc1OC`, the viability increase was -0.87% (inactive).

For `O=C(CCCCn1c(=O)[nH]c2ccccc2c1=O)NCCc1c[nH]c2ccccc12`, the viability increase is -4.05% (inactive).

As to `O=C1C(Cl)=C(NCC2CCCO2)C(=O)N1C1CCCCC1` (stereo not given), the viability increase is -3.97% (inactive).

As to `Cc1cc2cc(CNC(=O)c3ccco3)ccc2n1C`, the viability increase is -4.26% (inactive).

With `CCOC(=O)N1CCN(C(=O)CN(c2cc(Cl)ccc2OC)S(=O)(=O)c2ccccc2)CC1`, the viability increase is -2.13% (inactive).

Take `O=C(NCCSCc1ccco1)c1ccc(CN2CCOCC2)cc1`: the viability increase is -1.57% (inactive).

Take `CC(C)(C)NC(=O)CSc1nc(O)cc(=O)n1-c1ccccc1F`: the viability increase is -0.7% (inactive).

Regarding `Cc1sc2nc(CSc3nnc(Cc4cccs4)n3C3CCCCC3)[nH]c(=O)c2c1C`, the viability increase is 3.27% (inactive).

As to `COc1ccccc1C1NC(=O)NC(C)=C1C(=O)Nc1cccc(C)c1C` (stereo not given), the viability increase was -1.32% (inactive).

Turning to `CC(C)Sc1nnc(Cn2c(=O)sc3ccccc32)n1-c1ccccc1`, the viability increase was -0.05% (inactive).

As for `CCCCC(=O)Nc1ccc(Br)cc1C(=O)O`, the viability increase was 0.11% (inactive).

As to `c1csc(Cc2nc3ccccc3[nH]2)c1`, the viability increase is 0.14% (inactive).

For the molecule `Cc1noc(NS(=O)(=O)c2ccc(N3Cc4ccccc4C3=O)cc2)c1C`, the viability increase was -2.74% (inactive).

`COCCNC(=O)c1cc2c(=O)n3cccc(C)c3nc2n1C`: the viability increase is -5.8% (inactive).

Take `Cc1ccc(C)c(Cn2c(CN(C)Cc3ccccc3)nc3c2c(=O)n(C)c(=O)n3C)c1`: the viability increase is -6.57% (inactive).

With `CCOc1ccccc1NC(=O)CSc1nnc(-c2ccccn2)n1Cc1ccco1`, the viability increase is -1.92% (inactive).

As to `Cc1nnc(SCCn2c(N3CCCC(C)C3)nc3c2c(=O)n(C)c(=O)n3C)s1` (stereo not given), the viability increase was -3.23% (inactive).

For the molecule `CC1Cc2nc(SCC(=O)Nc3ccc4c(c3)OCO4)n(CCc3ccccc3)c(=O)c2S1` (stereo not given), the viability increase was -2.89% (inactive).

`COc1ccccc1CNC(=O)c1cnc2ccccn2c1=O`: the viability increase is -0.15% (inactive).

For `COc1ccccc1NC(=O)CSc1nnc(-c2ccco2)n1Cc1ccco1`, the viability increase is -3.34% (inactive).

On to `COc1ccc(Cl)cc1S(=O)(=O)n1ccnc1C(C)C`, for which the viability increase is -2.46% (inactive).

As for `O=C(CNS(=O)(=O)c1cccs1)Nc1ccc2c(c1)OCCO2`, the viability increase was -1.78% (inactive).

For the molecule `O=C(NCCCN1CCOCC1)c1ccco1`, the viability increase was -0.94% (inactive).

Take `CCCCn1c(=NC(=O)c2cccnc2)c(C(=O)OCC)cc2c(=O)n3ccccc3nc21`: the viability increase is -4.72% (inactive).

Turning to `Cc1ccc2oc(=O)c3cnn(CC(=O)NCCN4CCOCC4)c3c2c1`, the viability increase was -0.17% (inactive).

On to `Cc1nc(CCNC(=O)COc2ccccc2)cs1`, for which the viability increase was -0.26% (inactive).

For the molecule `CC(C)(C)n1nc2c(c1NC(=O)c1ccc(Br)cc1)CS(=O)C2` (stereo not given), the viability increase was 0.64% (inactive).

Turning to `O=C(NCc1ccc(Cl)cc1)C1CCCN(S(=O)(=O)c2cnc[nH]2)C1` (stereo not given), the viability increase was 1.36% (inactive).

Consider `CC1(C)CC(=O)C2=C(C1)OC(N)=C(C#N)C2c1ccc(OC(=O)N2CCOCC2)cc1` (stereo not given), for which the viability increase is -1.1% (inactive).

In the case of `CSc1nnc2n(-c3ccc(C)cc3)c(=O)c3c4c(sc3n12)COC(C(C)C)C4` (stereo not given), the viability increase is -4.07% (inactive).

For `COCCN1C(=O)c2oc3ccccc3c(=O)c2C1c1ccc(O)c(OC)c1` (stereo not given), the viability increase was -3.27% (inactive).

On to `O=C1NC(=O)C(CC(=O)N(Cc2ccco2)C2(C(=O)NC3CCCCC3)CCCCC2)N1` (stereo not given), for which the viability increase was -2.17% (inactive).

`O=C(NCc1cccs1)C1CCCN1S(=O)(=O)c1ccccc1F` (stereo not given): the viability increase was -0.97% (inactive).

As to `CCOC(=O)N1CCC(N2C(=O)c3ccccc3C2Nc2cc(OC)c(OC)c(OC)c2)CC1` (stereo not given), the viability increase was -4.12% (inactive).

As to `O=C(O)c1ccc(Cl)c2c1C1C=CCC1C(c1ccccn1)N2` (stereo not given), the viability increase is -2.57% (inactive).

The nature of the next assay: growth suppression of beta-catenin knockout HCT116, pilot screen, human colon tumor cells (AID 823;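 active = cell viability at or below a set limit in both duplicate runs, the limit being the all-compound median minus 4 SD, cut at about 23% in these data, passing the limit was not always enough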;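 note: 0% = wells killed by 20 µM Hyamine and 100% = untreated DMSO cell wells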). Particulars: CellTiter-Glo, 60 h, at 10 µM, stronger effect = lower value.
Take `CCOC(=O)N1CCN(C(=O)C2CCCN(Cc3nc(-c4ccc(Cl)cc4)oc3C)C2)CC1` (stereo not given): the viability is 37.9% (inactive).

`CCCCN(C)C(=O)C(Cc1ccccc1)NS(=O)(=O)c1ccc2c(c1)CCC(=O)N2` (stereo not given): the viability is 89.5% (inactive).

`COC(=O)c1ccc(OCC(O)CN2CCC(C)CC2)cc1` (stereo not given): the viability was 92.3% (inactive).

Turning to `CCC(=O)Nc1ccc(C(=O)n2nc(C)cc2C)cc1`, the viability was 103% (inactive).

`CC1CCc2nc3ccc(S(=O)(=O)N4CCC(C(=O)NC5CCCC5)CC4)cc3c(C(=O)O)c2C1` (stereo not given): the viability is 94.8% (inactive).

For `COc1ccc(S(=O)(=O)N2CCC(C(=O)N3CCOCC3)CC2)cc1OC`, the viability is 91.5% (inactive).

Regarding `O=C(CCCCn1c(=O)[nH]c2ccccc2c1=O)NCCc1c[nH]c2ccccc12`, the viability is 93.5% (inactive).

On to `O=C1C(Cl)=C(NCC2CCCO2)C(=O)N1C1CCCCC1` (stereo not given), for which the viability was 88.3% (inactive).

As to `Cc1cc2cc(CNC(=O)c3ccco3)ccc2n1C`, the viability was 106% (inactive).

As for `CCOC(=O)N1CCN(C(=O)CN(c2cc(Cl)ccc2OC)S(=O)(=O)c2ccccc2)CC1`, the viability is 97.1% (inactive).

As to `O=C(NCCSCc1ccco1)c1ccc(CN2CCOCC2)cc1`, the viability is 101% (inactive).

Regarding `CC(C)(C)NC(=O)CSc1nc(O)cc(=O)n1-c1ccccc1F`, the viability was 95.5% (inactive).

Consider `Cc1sc2nc(CSc3nnc(Cc4cccs4)n3C3CCCCC3)[nH]c(=O)c2c1C`, for which the viability is 92.8% (inactive).

As to `COc1ccccc1C1NC(=O)NC(C)=C1C(=O)Nc1cccc(C)c1C` (stereo not given), the viability was 105% (inactive).

For `CC(C)Sc1nnc(Cn2c(=O)sc3ccccc32)n1-c1ccccc1`, the viability was 87.1% (inactive).

Take `CCCCC(=O)Nc1ccc(Br)cc1C(=O)O`: the viability is 89.9% (inactive).

In the case of `c1csc(Cc2nc3ccccc3[nH]2)c1`, the viability was 97.8% (inactive).

Take `Cc1noc(NS(=O)(=O)c2ccc(N3Cc4ccccc4C3=O)cc2)c1C`: the viability is 102% (inactive).

With `COCCNC(=O)c1cc2c(=O)n3cccc(C)c3nc2n1C`, the viability was 34.3% (inactive).

Consider `Cc1ccc(C)c(Cn2c(CN(C)Cc3ccccc3)nc3c2c(=O)n(C)c(=O)n3C)c1`, for which the viability was 71.7% (inactive).

Turning to `CCOc1ccccc1NC(=O)CSc1nnc(-c2ccccn2)n1Cc1ccco1`, the viability is 96.9% (inactive).

As to `Cc1nnc(SCCn2c(N3CCCC(C)C3)nc3c2c(=O)n(C)c(=O)n3C)s1` (stereo not given), the viability was 94.2% (inactive).

Take `CC1Cc2nc(SCC(=O)Nc3ccc4c(c3)OCO4)n(CCc3ccccc3)c(=O)c2S1` (stereo not given): the viability was 94.4% (inactive).

Regarding `COc1ccccc1CNC(=O)c1cnc2ccccn2c1=O`, the viability is 97.8% (inactive).

Take `COc1ccccc1NC(=O)CSc1nnc(-c2ccco2)n1Cc1ccco1`: the viability is 92.8% (inactive).

Take `COc1ccc(Cl)cc1S(=O)(=O)n1ccnc1C(C)C`: the viability was 102% (inactive).

For `O=C(CNS(=O)(=O)c1cccs1)Nc1ccc2c(c1)OCCO2`, the viability is 89.2% (inactive).

Take `O=C(NCCCN1CCOCC1)c1ccco1`: the viability is 98.8% (inactive).

As to `CCCCn1c(=NC(=O)c2cccnc2)c(C(=O)OCC)cc2c(=O)n3ccccc3nc21`, the viability was 84.2% (inactive).

On to `Cc1ccc2oc(=O)c3cnn(CC(=O)NCCN4CCOCC4)c3c2c1`, for which the viability is 103% (inactive).

Consider `Cc1nc(CCNC(=O)COc2ccccc2)cs1`, for which the viability is 103% (inactive).

In the case of `CC(C)(C)n1nc2c(c1NC(=O)c1ccc(Br)cc1)CS(=O)C2` (stereo not given), the viability is 107% (inactive).

In the case of `O=C(NCc1ccc(Cl)cc1)C1CCCN(S(=O)(=O)c2cnc[nH]2)C1` (stereo not given), the viability is 106% (inactive).

Regarding `CC1(C)CC(=O)C2=C(C1)OC(N)=C(C#N)C2c1ccc(OC(=O)N2CCOCC2)cc1` (stereo not given), the viability was 100% (inactive).

For `CSc1nnc2n(-c3ccc(C)cc3)c(=O)c3c4c(sc3n12)COC(C(C)C)C4` (stereo not given), the viability is 37.3% (inactive).

For the molecule `COCCN1C(=O)c2oc3ccccc3c(=O)c2C1c1ccc(O)c(OC)c1` (stereo not given), the viability was 97.5% (inactive).

In the case of `O=C1NC(=O)C(CC(=O)N(Cc2ccco2)C2(C(=O)NC3CCCCC3)CCCCC2)N1` (stereo not given), the viability is 104% (inactive).

With `O=C(NCc1cccs1)C1CCCN1S(=O)(=O)c1ccccc1F` (stereo not given), the viability was 102% (inactive).

As for `CCOC(=O)N1CCC(N2C(=O)c3ccccc3C2Nc2cc(OC)c(OC)c(OC)c2)CC1` (stereo not given), the viability was 92.2% (inactive).

In the case of `O=C(O)c1ccc(Cl)c2c1C1C=CCC1C(c1ccccn1)N2` (stereo not given), the viability was 98.3% (inactive).

For orientation: viability means a read-out of living cells in per cent, often relative to untreated cells.
